# About 410 targets per protein were measured; listed, in parts, are those with the strongest signals and a random draw of the rest.
# B1: GS7807Q-bfa-507-19-507 (Bacteroides fragilis) (protein)
# chain: ASCNKFDDLNTNPDAATKVTAPMLATKLILNITQQGSAKNFVYHSMLSKQIAWSENASDEQYNLFGRTDFDGYTILTNCQKMVDAANEGDKDSYAALAKFMKAYKLFYKSLEVGDIPYSDALKGEEGVQKPKYDTQKEVMRQVLEDLEEAYTLFSSGSDFDGDPIFGGDTENWKKTVVAFELKVLTHLCKKDTDADLKVKERFARLVSSGSLMTSNADNFQLVYSNKAGQLYPFYYTQNKHSDYLMMSSVIIDNLKKFNDYRMFYYASPAKAQTDKGIKDSEWDAYLSIDPSDSYSNISVLYGKGEFCLANLRYTRVPEGEPLMRLSYAEQNFILAEGAVRGWISEDASTYYKKGIEASMNFIADNTPDKEEYTHGRTITQEYIQEYLAQPVIQLSGDKEKDLEMILLQRYLASFLQHPYDAYYDYRRTGYPVLPINPSTNLNTEKNKIPTRWMYPEAEFSYNPDNANEAVQRQYNGSDDVNKLMWILQ
# Experiments:
# Assay in all cases: glycan array binding signal (z-score within array); higher = stronger binding
# Details in all cases: glycan notation: IUPAC condensed, linker removed
# [1] = biological target: Gal(b1-4)GlcNAc(b1-3)Gal(b1-4)GlcNAc(b1-3)Gal(b1-4)GlcNAc(b1-3)Gal(b1-4)GlcNAc(b1-3)Gal(b1-4)GlcNAc(b1-2)Man(a1-3)[Gal(b1-4)GlcNAc(b1-3)Gal(b1-4)GlcNAc(b1-3)Gal(b1-4)GlcNAc(b1-3)Gal(b1-4)GlcNAc(b1-3)Gal(b1-4)GlcNAc(b1-2)Man(a1-6)]Man(b1-4)GlcNAc(b1-4)GlcNAc
# In short: (§1)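 Arrays were curated from the Consortium for Functional Glycomics database, 3228 in total, and kept only where the protein sequence was available. Binding is expressed as a within-array Z-score. This score was averaged across arrays of the same protein sequence at different concentrations or buffers and across linkers, and negative values can be read as non-binding.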
# [2] = biological target: Gal(b1-4)GlcNAc(b1-3)Gal(b1-4)GlcNAc(b1-3)GalNAc
# In short: as §1
# [3] = biological target: Gal(b1-4)GlcNAc(b1-3)Gal(b1-4)GlcNAc(b1-3)[Gal(b1-4)GlcNAc(b1-3)Gal(b1-4)GlcNAc(b1-6)]GalNAc
# In short: as §1
# [4] = biological target: Gal(b1-4)GlcNAc(b1-3)Gal(b1-4)[Fuc(a1-3)]GlcNAc(b1-3)Gal(b1-4)[Fuc(a1-3)]GlcNAc
# In short: as §1
# GalNAc(a1-3)GalNAc = biological target: GalNAc(a1-3)GalNAc
# In short: as §1
# GalNAc(b1-3)GlcNAc = biological target: GalNAc(b1-3)GlcNAc
# In short: as §1
# GalNAc(b1-4)GlcNAc = biological target: GalNAc(b1-4)GlcNAc
# In short: as §1
# GalNAc3S(b1-4)GlcNAc3S = biological target: GalNAc3S(b1-4)GlcNAc3S
# In short: as §1
# [5] = biological target: GalNAc3S(b1-4)[Fuc(a1-3)]GlcNAc
# In short: as §1
# [6] = biological target: GlcA3S(b1-3)Gal(b1-4)GlcNAc(b1-3)Gal(b1-4)Glc
# In short: as §1
# [7] = biological target: GlcNAc(a1-4)Gal(b1-4)GlcNAc
# In short: as §1
# [8] = biological target: GlcNAc(a1-4)Gal(b1-4)GlcNAc(b1-3)Gal(b1-4)[Fuc(a1-3)]GlcNAc(b1-3)Gal(b1-4)[Fuc(a1-3)]GlcNAc
# In short: as §1
# [9] = biological target: GlcNAc(b1-3)Gal(b1-4)GlcNAc(b1-2)Man(a1-3)[GlcNAc(b1-3)Gal(b1-4)GlcNAc(b1-2)Man(a1-6)]Man(b1-4)GlcNAc(b1-4)[Fuc(a1-6)]GlcNAc
# In short: as §1
# [10] = biological target: GlcNAc(b1-3)Gal(b1-4)GlcNAc(b1-2)[GlcNAc(b1-3)Gal(b1-4)GlcNAc(b1-6)]Man(a1-6)[GlcNAc(b1-3)Gal(b1-4)GlcNAc(b1-2)Man(a1-3)]Man(b1-4)GlcNAc(b1-4)GlcNAc
# In short: as §1
# [11] = biological target: GlcNAc(b1-3)Gal(b1-4)GlcNAc(b1-3)Gal(b1-4)GlcNAc(b1-2)[GlcNAc(b1-3)Gal(b1-4)GlcNAc(b1-3)Gal(b1-4)GlcNAc(b1-6)]Man(a1-6)[GlcNAc(b1-3)Gal(b1-4)GlcNAc(b1-3)Gal(b1-4)GlcNAc(b1-2)Man(a1-3)]Man(b1-4)GlcNAc(b1-4)[Fuc(a1-6)]GlcNAc
# In short: as §1
# [12] = biological target: GlcNAc(b1-3)Gal(b1-4)GlcNAc(b1-3)Gal(b1-4)GlcNAc(b1-3)Gal(b1-4)GlcNAc(b1-3)Gal(b1-4)GlcNAc(b1-2)Man(a1-3)[GlcNAc(b1-3)Gal(b1-4)GlcNAc(b1-3)Gal(b1-4)GlcNAc(b1-3)Gal(b1-4)GlcNAc(b1-3)Gal(b1-4)GlcNAc(b1-2)Man(a1-6)]Man(b1-4)GlcNAc(b1-4)[Fuc(a1-6)]GlcNAc
# In short: as §1
# [13] = biological target: Man(a1-2)Man(a1-3)[Man(a1-6)]Man(a1-6)[Man(a1-2)Man(a1-3)]Man(b1-4)GlcNAc(b1-4)GlcNAc
# In short: as §1
# [14] = biological target: Man(a1-2)Man(a1-6)[Man(a1-3)]Man(a1-6)[Man(a1-2)Man(a1-2)Man(a1-3)]Man
# In short: as §1
# Man(a1-6)Man = biological target: Man(a1-6)Man
# In short: as §1
# [15] = biological target: Neu5Ac(a2-3)Gal(b1-3)GalNAc(b1-4)[Neu5Ac(a2-3)]Gal(b1-4)Glc
# In short: as §1
# [16] = biological target: Neu5Ac(a2-3)Gal(b1-3)[Fuc(a1-4)]GlcNAc(b1-3)Gal(b1-4)[Fuc(a1-3)]GlcNAc
# In short: as §1
# [17] = biological target: Neu5Ac(a2-3)Gal(b1-4)GlcNAc
# In short: as §1
# [18] = biological target: Neu5Ac(a2-3)Gal(b1-4)GlcNAc(b1-2)Man(a1-3)[GlcNAc(b1-4)][Neu5Ac(a2-3)Gal(b1-4)GlcNAc(b1-2)Man(a1-6)]Man(b1-4)GlcNAc(b1-4)GlcNAc
# In short: as §1
# [19] = biological target: Neu5Ac(a2-3)Gal(b1-4)GlcNAc(b1-2)Man(a1-3)[Neu5Ac(a2-3)Gal(b1-4)GlcNAc(b1-2)Man(a1-6)]Man(b1-4)GlcNAc(b1-4)GlcNAc
# In short: as §1
# [20] = biological target: Neu5Ac(a2-3)Gal(b1-4)GlcNAc(b1-2)[Neu5Ac(a2-3)Gal(b1-4)GlcNAc(b1-6)]Man(a1-6)[Neu5Ac(a2-3)Gal(b1-4)GlcNAc(b1-2)Man(a1-3)]Man(b1-4)GlcNAc(b1-4)GlcNAc
# In short: as §1
# [21] = biological target: Neu5Ac(a2-3)Gal(b1-4)GlcNAc(b1-3)GalNAc
# In short: as §1
# [22] = biological target: Neu5Ac(a2-3)Gal(b1-4)[Fuc(a1-3)]GlcNAc(b1-3)Gal(b1-4)GlcNAc
# In short: as §1
# [23] = biological target: Neu5Ac(a2-6)Gal(b1-4)GlcNAc(b1-2)Man(a1-3)Man(b1-4)GlcNAc(b1-4)GlcNAc
# In short: as §1
# [24] = biological target: Neu5Ac(a2-6)Gal(b1-4)GlcNAc(b1-2)[Neu5Ac(a2-6)Gal(b1-4)GlcNAc(b1-4)]Man(a1-3)[GlcNAc(b1-4)][Neu5Ac(a2-6)Gal(b1-4)GlcNAc(b1-4)Man(a1-6)]Man(b1-4)GlcNAc(b1-4)GlcNAc
# In short: as §1
# [25] = biological target: Neu5Ac(a2-6)Gal(b1-4)GlcNAc(b1-2)[Neu5Ac(a2-6)Gal(b1-4)GlcNAc(b1-6)]Man(a1-6)[Neu5Ac(a2-6)Gal(b1-4)GlcNAc(b1-2)Man(a1-3)][GlcNAc(b1-4)]Man(b1-4)GlcNAc(b1-4)GlcNAc
# In short: as §1
binder,measurement,setting,value
B1,glycan array binding signal (z-score),[1],-0.15
same,glycan array binding signal (z-score),[2],-0.268
same,glycan array binding signal (z-score),[3],-0.074
same,glycan array binding signal (z-score),[4],-0.174
same,glycan array binding signal (z-score),GalNAc(a1-3)GalNAc,-0.06
same,glycan array binding signal (z-score),GalNAc(b1-3)GlcNAc,-0.454
same,glycan array binding signal (z-score),GalNAc(b1-4)GlcNAc,3.09
same,glycan array binding signal (z-score),GalNAc3S(b1-4)GlcNAc3S,-0.279
same,glycan array binding signal (z-score),[5],-0.654
same,glycan array binding signal (z-score),[6],0.23
same,glycan array binding signal (z-score),[7],-0.604
same,glycan array binding signal (z-score),[8],3.02
same,glycan array binding signal (z-score),[9],2.43
same,glycan array binding signal (z-score),[10],1.65
same,glycan array binding signal (z-score),[11],2.73
same,glycan array binding signal (z-score),[12],-0.41
same,glycan array binding signal (z-score),[13],-0.639
same,glycan array binding signal (z-score),[14],0.113
same,glycan array binding signal (z-score),Man(a1-6)Man,0.531
same,glycan array binding signal (z-score),[15],-0.316
same,glycan array binding signal (z-score),[16],-0.38
same,glycan array binding signal (z-score),[17],-0.496
same,glycan array binding signal (z-score),[18],-0.905
same,glycan array binding signal (z-score),[19],-0.347
same,glycan array binding signal (z-score),[20],1.35
same,glycan array binding signal (z-score),[21],-0.737
same,glycan array binding signal (z-score),[22],-0.425
same,glycan array binding signal (z-score),[23],-0.09
same,glycan array binding signal (z-score),[24],0.481
same,glycan array binding signal (z-score),[25],0.863
